# Compounds with a hit are over-represented: about 2.9% of the library has one in this group of screens.
# PfG6PD inh – PfG6PD enzyme inhibitors, primary screen, biochemical, fluorescence intensity, uHTS. glucose-6-phosphate dehydrogenase-6-phosphogluconolactonase (Plasmodium falciparum 3D7). PfGluPho enzyme, NADPH resazurin-diaphorase fluorescence. inhibition, % at 20 µM. 350,000 compounds, 0.78% hits. AID 504690, 2011;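 active means inhibition reaching at least a set limit at 20 µM in the primary screen, cut at about 59% in these data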
# Cardio protect – cardioprotection against H2O2-induced cell death, primary screen, uHTS, H9c2 cells, ATPLite luminescence; protection from H2O2 cell death, % at 20 µM; H9c2 cardiomyocytes, H2O2 injury protection, 2 h; 360,000 compounds, 0.63% hits;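 active means compounds giving at least 50% protection of heart cells from peroxide-induced death in the single-dose screen, raw or plate-pattern-corrected value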
# NadD block – inhibitors of S. aureus NadD, primary screen, biochemical, colorimetric, uHTS. 360,000 compounds, 0.78% hits. AID 602399, 2012. inhibition, % at 20 µM. Nicotinate-nucleotide adenylyltransferase NadD (Staphylococcus aureus N315). purified NadD enzyme, colorimetric absorbance read-out; in the data active means inhibition above about 26%
# A3A deaminase – APOBEC3A ssDNA deaminase inhibitors, primary screen, selectivity assay for APOBEC3G inhibitor project, biochemical, FAM/TAMRA oligo cleavage fluorescence | AID 493011, 2011 | DNA dC->dU-editing enzyme APOBEC-3A (Homo sapiens), P31941 | recombinant A3A, FAM/TAMRA ssDNA deamination fluorescence | inhibition, % at 20 µM | 330,000 compounds, 0.41% hits;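 active means at least 40% inhibition at 20 µM here, with at most 30% in a related deaminase screen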
# Target sequence (P31941 whole entry, looked up): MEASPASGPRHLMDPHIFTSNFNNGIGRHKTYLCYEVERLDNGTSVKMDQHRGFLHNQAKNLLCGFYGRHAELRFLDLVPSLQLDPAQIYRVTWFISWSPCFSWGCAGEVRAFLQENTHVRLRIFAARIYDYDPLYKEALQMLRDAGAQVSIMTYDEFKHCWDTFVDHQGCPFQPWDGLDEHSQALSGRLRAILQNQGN
# A3G deaminase – APOBEC3G DNA deaminase inhibitors, primary screen, biochemical, fluorescence, single-stranded DNA substrate, uHTS. AID 493012, 2011. 330,000 compounds, 0.28% hits. inhibition, % at 20 µM. recombinant A3G, ssDNA deamination FAM/TAMRA fluorescence;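 active means inhibition of at least 40% at 20 µM, with no more than 30% in the related APOBEC3A deaminase screen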
# Target sequence (Q9HC16 whole entry, looked up): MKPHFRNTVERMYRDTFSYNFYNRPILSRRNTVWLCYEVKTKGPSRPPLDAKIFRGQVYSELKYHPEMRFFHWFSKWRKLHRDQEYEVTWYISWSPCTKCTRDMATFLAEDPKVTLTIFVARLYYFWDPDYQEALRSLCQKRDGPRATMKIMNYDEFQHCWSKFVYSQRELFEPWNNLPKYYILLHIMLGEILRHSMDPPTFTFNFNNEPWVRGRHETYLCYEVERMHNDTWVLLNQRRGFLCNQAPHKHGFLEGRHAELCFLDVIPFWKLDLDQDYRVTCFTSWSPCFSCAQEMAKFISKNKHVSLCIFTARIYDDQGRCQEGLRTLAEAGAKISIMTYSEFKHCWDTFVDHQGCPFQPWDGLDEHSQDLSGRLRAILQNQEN
# TAG inh – inhibitors of triacylglycerol accumulation, primary screen, cell-based, uHTS, fluorescence, H9c2; inhibition, % at 12.5 µM; H9c2 cells, Nile Red lipid (TAG) fluorescence; cells loaded with 200 µM oleic acid; 230,000 compounds, 0.66% hits;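 active means pattern-corrected inhibition of lipid staining of at least 50% with the nuclear-stain viability signal not falling by more than 50%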
# Hits are given with their value; . = inactive; / = no result given.
SMILES,PfG6PD inh,Cardio protect,NadD block,A3A deaminase,A3G deaminase,TAG inh
Cc1cccc(NC(c2ccc(C)s2)c2ccc3ccc(C)nc3c2O)n1 (stereo not drawn),.,91,.,.,.,/
Cc1ccc(NC(=O)CCCc2nc3ccccc3c(=O)[nH]2)c(Cl)c1,.,63.3,.,.,.,.
COc1cnc(-c2ccccn2)nc1Oc1cccc(C(F)(F)F)c1,/,.,.,.,.,/
O=C(Nc1cccc(C(=O)Nc2cccc(Br)c2)c1)c1ccccc1,.,.,.,.,.,.
Cc1ccc(-n2nc3c(c2NC(=O)c2c(-c4ccccc4Cl)noc2C)CSC3)cc1,.,/,/,.,.,/
O=C(c1ccccc1)c1nn(-c2cccc(Cl)c2)c2nc(-c3ccccc3)cc(=O)n12,.,.,.,.,.,.
C/C(=N\Nc1ccc(C(=O)c2c(C)cc3ccccn23)cc1[N+](=O)[O-])c1ccc(O)cc1,.,.,36,.,.,.
COc1ccc(/C=C/c2ccc3cccc(O)c3n2)cc1Br,.,62,.,.,.,/
COC(=O)c1cn(CCOc2ccccc2)c2ccccc12,.,.,.,.,.,.
CCCCn1c(N)c(Br)c(=O)[nH]c1=O,.,55,.,.,.,.
COc1ccc(Cc2nc3ccccc3n2CC(=O)N/N=C/c2ccc(O)cc2)cc1OC,.,.,.,.,.,.
CNC[C@H](Cc1ccccc1)NC[C@@H](Cc1cccc2ccccc12)NCCc1ccc(C)cc1,.,.,.,.,.,138
C[C@@H]1ON(C)[C@H]2C[C@H]3c4[nH]c5ccc(-c6ccc7c(c6)OCO7)cc5c4CCN3C[C@@H]12,.,62.2,.,/,/,.
COc1cc(C(=O)O/N=C(\N)c2ccncc2)cc(OC)c1OC,.,.,.,.,.,/
O=C(O)c1ccccc1NS(=O)(=O)c1ccc(NN=Cc2ccccc2F)c([N+](=O)[O-])c1,.,.,.,.,.,.
CCOc1ccc(N(CC(=O)Nc2ccccc2C)S(=O)(=O)c2c(C)noc2C)cc1,.,.,.,.,.,70
O=C(COC(=O)C1CC(=O)N(c2ccccc2)C1)c1ccccc1 (stereo not drawn),.,.,.,.,.,.
COc1ccc(CCNC(=O)c2cc(C(=O)c3cc(Cl)ccc3O)cn(CCc3ccc(OC)cc3)c2=O)cc1,.,.,.,.,.,/
O=C1/C(=C\c2cc(Br)cc(Br)c2O)SC(=S)N1Cc1ccccc1,.,.,42,.,.,/
O=C(CN1CCN(c2ccccc2F)CC1)c1ccc(O)c(O)c1,.,53,.,.,.,/
O=C(O)CCCNC(=O)c1cccc(C(=O)NCCCC(=O)O)n1,.,.,.,.,.,/
CCc1nnc(NS(=O)(=O)c2ccc(NC(=S)NC(=O)/C=C/c3ccc([N+](=O)[O-])cc3)cc2)s1,.,.,.,.,.,.
CCc1ccccc1NC(=O)C1CCN(C(=O)c2ccc([N+](=O)[O-])cc2)CC1,.,.,.,.,.,/
O=C(O)C1Nc2ccc(Br)cc2C2C=CCC12 (stereo not drawn),.,.,31.5,.,.,.
COc1ccc2cc3cc(C(=O)Nc4ccccc4N4CCN(C)CC4)oc3nc2c1,.,.,.,.,.,53
SMILES,PfG6PD inh,Cardio protect,NadD block,A3A deaminase,A3G deaminase,TAG inh
CCOC(=O)c1[nH]cnc1N=Nc1c(O)ccc2ccccc12,.,64.7,.,/,/,/
COc1ccc2c(c1)c(CC(=O)Nc1ccc(C(C)=O)cc1)c(C)n2C(=O)c1ccc(Cl)cc1,.,.,.,.,.,/
COc1cc(/C=N/Nc2nc(Nc3ccc(C)cc3)nc(-n3nc(C)cc3C)n2)cc(OC)c1OC,.,57,.,.,.,.
COc1ccc(NC(=O)c2cccs2)cc1C(=O)N1CCN(c2ccccc2)CC1,.,.,.,.,.,.
Cc1ccc(NC(=O)c2cc(-c3cccs3)nc3ccccc23)nc1,.,64,.,.,.,.
COc1cccc(CN2CCN(C(=O)c3cc(-c4cccnc4)nc4ccc(C)cc34)CC2)c1,.,49.8,.,.,.,.
CCCNC(=O)c1c(N)n(-c2cccc(OC)c2)c2nc3ccccc3nc12,.,55,.,.,.,/
CCN1CCN(S(=O)(=O)c2ccc(Cl)c(C(=O)NCc3ccco3)c2)CC1,.,.,.,.,.,.
Cc1cccc(NC(=O)CSc2ncnc3nc[nH]c23)c1C,.,.,.,.,.,/
CCOc1ccc(NC(=O)Nc2ccc3nsnc3c2)cc1,.,.,.,.,.,/
COc1cc(-c2csc(C)n2)ccc1O,.,.,.,.,.,.
Cc1ccccc1NC(=O)CSc1ccc(-c2ccccn2)nn1,.,.,.,.,.,.
Cc1nc(NC(=O)c2ccccc2)sc1-c1csc(Nc2ccc(Cl)cc2Cl)n1,/,/,/,.,.,/
CC(=O)NC(Cc1c[nH]c2ccccc12)C(=O)N1CCN(S(=O)(=O)c2ccccc2)CC1 (stereo not drawn),.,.,.,.,.,.
CC(C)c1ccc(S(=O)(=O)N2CCN(CC(=O)c3ccc(O)c(O)c3)CC2)cc1,/,56,.,.,.,/
N#CC1=C(N)NC(SCC(=O)c2ccc(Br)cc2)=C(C#N)C12CCCCC2,.,.,.,.,.,/
Cc1ccc(NC(=O)CN(C)C(=O)COc2ccc(Br)cc2)cc1,.,.,.,/,/,.
O=C(Nc1ccc(N2CCOCC2)cc1)Nc1ccc2nc(-c3ccco3)c(-c3ccco3)nc2c1,.,63,.,.,.,/
O=C1C=CC(=O)N1c1ccc(OC(F)F)cc1,87.5,.,.,/,/,/
Cc1ccc(C)c(N=Cc2cc3c(cc2[N+](=O)[O-])OCO3)c1,.,63,.,.,.,.
COc1ccc(-c2nn(-c3ccccc3)cc2C(=O)NC(=S)N2CCOCC2)cc1OC,.,.,.,.,.,.

# Compound activity as filed in PubChem BioAssay.
